Reference: the supplement of paper PMC3334620
In all, about 33,000 sequences were measured (“E-score (-0.5 to 0.5)”: median about -0.016, highest 2% from about 0.31 on). The list comes from a sample in which the highest values are over-represented; it also holds similar and randomly drawn sequences.

These sequences were tested against Cst6 (UniProt P40535) (assay: PBM E-score (8-mer binding enrichment) (E-score (-0.5 to 0.5)); higher = stronger / more preferred TF binding). Settings: protein concentration: 200 nM; construct: GST-DNA-binding domain.
Sequence of UniProt P40535 (P40535 whole entry, the tested form may be a part): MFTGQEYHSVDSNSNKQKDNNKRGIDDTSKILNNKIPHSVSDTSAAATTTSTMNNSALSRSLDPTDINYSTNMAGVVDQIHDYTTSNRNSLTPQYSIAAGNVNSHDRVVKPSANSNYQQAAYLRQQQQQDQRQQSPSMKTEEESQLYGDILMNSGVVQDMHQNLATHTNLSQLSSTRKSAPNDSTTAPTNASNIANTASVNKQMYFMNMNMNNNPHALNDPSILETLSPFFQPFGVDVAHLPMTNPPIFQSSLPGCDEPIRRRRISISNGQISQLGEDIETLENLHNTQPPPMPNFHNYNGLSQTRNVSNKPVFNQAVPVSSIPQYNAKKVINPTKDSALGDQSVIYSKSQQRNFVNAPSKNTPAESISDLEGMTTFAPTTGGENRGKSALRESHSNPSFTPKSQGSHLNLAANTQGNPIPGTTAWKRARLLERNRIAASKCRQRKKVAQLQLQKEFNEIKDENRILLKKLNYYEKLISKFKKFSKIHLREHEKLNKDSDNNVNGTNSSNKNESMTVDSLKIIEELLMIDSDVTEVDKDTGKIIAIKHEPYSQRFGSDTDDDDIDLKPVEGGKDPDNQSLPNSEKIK
Protocol: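 Universal 'all 10-mer' protein binding microarrays (Agilent AMADID 015681) probed with GST-tagged S. cerevisiae TFs (full-length or DBD) made by in vitro transcription/translation (PURExpress), about 100-200 nM. Bound TF was detected with fluorescent anti-GST. Each ungapped 8-mer (which stands for itself and its reverse complement) is scored by the PBM enrichment score (E-score), a modified Wilcoxon-Mann-Whitney statistic from -0.5 to +0.5, computed with the Universal PBM Analysis Suite. Scale: above 0.35 generally sequence-specific binding.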

Row | Sequence | PBM E-score
1 | AACGTAAC | 0.329
2 | GCGATGAC | 0.413
3 | CGGAGAAA | -0.0341
4 | CCTCACGC | 0.22
5 | CCGGTGAA | 0.0804
6 | CCCCTTAA | -0.212
7 | ACAAGATA | 0.0758
8 | CGGCGCCA | 0.161
9 | ACCAGGTC | -0.218
10 | TGACGTAA | 0.499
11 | GGGCTCAA | -0.174
12 | CGTCGGAC | -0.178
13 | CTATATAC | 0.338
14 | GACGTCAA | 0.479
15 | ACAATGAG | -0.0976
16 | CCGTCATA | 0.363
17 | AACGTCGA | 0.133
18 | GCGGGGTA | -0.201
19 | CTATGACC | 0.193
20 | AGAAAACG | 0.168
21 | TTCCAAAA | 0.0844
22 | AAAAATAT | 0.309
23 | ATCATTGA | 0.306
24 | ATCATTGC | 0.188
25 | CCCGCGGC | 0.109
26 | CCTATGGC | -0.219

Row | Sequence | PBM E-score
27 | ACCCATGG | -0.144
28 | CGTCATAA | 0.476
29 | AGGTCACC | 0.0958
30 | AGTAGGTA | -0.0379
31 | ACAGATCC | 0.0419
32 | ATGCGTCC | -0.213
33 | GTATACCA | -0.051
34 | CATATAAG | 0.146
35 | TAAATTAA | 0.127
36 | CTGATGGA | -0.0729
37 | TCTTGACA | 0.053
38 | CCTCTCCC | -0.367
39 | CACATCAC | 0.217
40 | ATAATATA | 0.358
41 | GCCGTAAA | 0.243
42 | GCTATATA | 0.167
43 | CCAGGCGA | -0.317
44 | AACGTCGG | -0.174
45 | GGAAGGCC | -0.136
46 | ATACAGGC | -0.121
47 | CATGACCA | 0.0978
48 | AAGTGACT | 0.024
49 | AATTTATC | 0.312
50 | ATTATATC | 0.327
51 | ATATCAGC | -0.0588
52 | ATGTCAAA | 0.237

Row | Sequence | PBM E-score
53 | GAACGGTC | -0.223
54 | CACGGCAG | 0.142
55 | CACCAAAC | 0.17
56 | CTGATGCA | 0.0731
57 | CAAGGCGG | 0.00218
58 | ATCTGGGA | -0.197
59 | GAAGAACC | -0.119
60 | TAACATCA | 0.399
61 | AGCCTCGC | -0.0857
62 | ATACGTAA | 0.463
63 | CTAATAAA | 0.169
64 | CGTACGTC | 0.31
65 | ACGCCGCC | 0.124
66 | CGCACGGA | 0.154
67 | CACCATTC | 0.0213
68 | CCGTCAGA | -0.0924
69 | CTCCGATA | -0.203
70 | GATGACGC | 0.473
71 | CCGTAATA | 0.176
72 | CTCTCGCC | -0.249
73 | TCTAACCA | 0.057
74 | AATAAATA | 0.39
75 | CACAGATG | 0.0492
76 | CTCTACGC | -0.109
77 | GCTCGTCA | 0.238
78 | TGCACCAA | -0.0568

Row | Sequence | PBM E-score
79 | CATACGTA | 0.383
80 | GAGTTTTA | 0.122
81 | ATCACCGA | 0.212
82 | TAACTGTA | 0.032
83 | CGTAATAA | 0.325
84 | CGTAGATC | 0.143
85 | AAATTAGC | 0.153
86 | AGTGCGGC | 0.173
87 | GCGCCGCC | 0.25
88 | GTCATGCA | 0.36
89 | GGATGTCA | 0.277
90 | GTCGTCAC | 0.425
91 | ACGCGTCA | 0.381
92 | GTACATCA | 0.275
93 | TCATCACA | 0.252
94 | TCGCTCAA | -0.091
95 | AATCATCC | 0.113
96 | ATTTAAAA | 0.258
97 | ATTATGTA | 0.355
98 | AACACCCA | -0.246
99 | ACCCTTCG | -0.0964
100 | CGTGGTGC | -0.177
101 | GAACGTCC | 0.0008
102 | AAACGGCC | 0.084
103 | GGCGTCAA | 0.263
104 | AGCAGAAC | -0.0649

Row | Sequence | PBM E-score
105 | CGGATAAG | -0.118
106 | CTCAGACC | -0.22
107 | AATAGCCC | -0.132
108 | TACGTACA | 0.336
109 | GAATGATA | 0.278
110 | GTGGTGAA | -0.0462
111 | TCAGCTGA | 0.152
112 | AGTACGTG | -0.125
113 | CATCATAC | 0.374
114 | GTACGGCA | 0.249
115 | CTGTAATA | 0.108
116 | AAATAAAT | 0.371
117 | CCATGGCG | 0.102
118 | ATTATATG | 0.306
119 | TCGTATAA | 0.145
120 | ACAGGCCA | -0.202
121 | ATCATAGA | 0.246
122 | AGCGCCGG | -0.102
123 | CGAAATCA | 0.269
124 | GGCACGTA | 0.119
125 | AATTTTAC | 0.326
126 | ACGGGCAC | -0.105
127 | GTGACACA | 0.322
128 | TCACGGCA | 0.224
129 | AGACGCCA | -0.108
130 | AAGTCACG | 0.0378

Row | Sequence | PBM E-score
131 | CATGACCC | -0.0425
132 | ATGTGTCA | 0.286
133 | TCAGGGAA | -0.141
134 | ACCTCCGT | -0.0629
135 | CAACACGG | 0.0445
136 | CGAGCCCG | -0.126
137 | AATGCCGG | -0.0561
138 | GAGCCTGC | -0.173
139 | AATACGCA | 0.124
140 | AGGTTGAC | 0.0459
141 | CATGAAAG | 0.082
142 | GGTAATTA | 0.215
143 | ACCACCGA | -0.145
144 | AAGATGAT | 0.229
145 | ACGGTGAT | 0.121
146 | GGAGAATA | 0.103
147 | GTGTAAGA | 0.0158
148 | CTTATGCC | 0.0646
149 | ACTGTGGG | -0.0161
150 | CCATCATA | 0.122
151 | CAAGAGGC | 0.0779
152 | GACTCGCC | -0.223
153 | CACGTATG | 0.204
154 | AGGGGATG | -0.161
155 | ACGTTTCT | -0.0531
156 | CTTACGAA | 0.119

Row | Sequence | PBM E-score
157 | CATCGTCC | 0.14
158 | GCTATGAC | 0.332
159 | GCGTCAGA | 0.313
160 | ATGACGCG | 0.463
161 | ATAAATAA | 0.335
162 | TAATATAA | 0.358
163 | AATCAGCT | 0.186
164 | AACCGTCA | 0.174
165 | CGGCGCGC | 0.242
166 | AATATAAA | 0.331
167 | GCGGCAGC | -0.104
168 | GGGTGCCA | -0.137
169 | CAACGTAG | 0.0788
170 | TCAGAGGA | -0.193
171 | CGAATGAC | 0.348
172 | TGCGCCAA | -0.0304
173 | ATGATTAA | 0.329
174 | AGTGATAT | 0.0988
175 | CGTCGTCA | 0.258
176 | TACCTAAA | 0.14
177 | GTAATCAA | 0.313
178 | GAATATTA | 0.188
179 | AAATTTAT | 0.234
180 | AACGCCGA | 0.23
181 | ACACGGAC | -0.00107
182 | GGGAGTAC | -0.226

Row | Sequence | PBM E-score
183 | AATTTCGG | 0.127
184 | AGCACCTA | -0.227
185 | AGACGGCG | 0.305
186 | CACGCTAC | -0.134
187 | CCGATGAC | 0.336
188 | AGGAGCGG | -0.207
189 | CGATACTA | 0.1
190 | TAGCGAGA | -0.0782
191 | CCCTTCCG | -0.274
192 | ATGTTTCG | 0.263
193 | GCGTAAAA | 0.0958
194 | GTGAGTTA | 0.0284
195 | AACTGAAG | 0.0725
196 | CGCGGCGC | 0.372
197 | CGGAGATC | -0.205
198 | CGTCTATA | -0.0233
199 | CAAGAACA | 0.053
200 | CCTCATAA | 0.199
201 | CCGCCGTA | 0.0871
202 | GATTACGC | 0.329
203 | GAGGCGAA | 0.0301
204 | AAGCGTGA | 0.141
205 | CCACCCGA | -0.0893
206 | AGTGATGG | 0.0422
207 | CCTTGGCA | -0.209
208 | AGCTGCTG | -0.0369

Row | Sequence | PBM E-score
209 | AGAGGGTG | -0.204
210 | GCCATCAA | -0.169
211 | AAAAGGTA | -0.0898
212 | CAGACATA | 0.131
213 | TGCTAGCA | 0.0927
214 | AGTCTTCA | -0.0551
215 | AAGGTAGC | -0.198
216 | ATGATGCG | 0.296
217 | ACTCCGAA | -0.169
218 | CTACTCAC | 0.212
219 | AATATAAG | 0.352
220 | AACCATCC | -0.0939
221 | ACGTCGAT | 0.316
222 | CACGTGCG | -0.038
223 | ATATGTCG | 0.185
224 | ATGACCTG | 0.0198
225 | AGTCACTA | 0.209
226 | AATTTTGC | 0.144
227 | AACATCAT | 0.378
